CYP2C19 inhib – blockers of cytochrome P450 2C19 activity – biochemical, luminescence, ADME assay, primary screen; inhibition, % at 5 µM; AID 778, 2007; P33261; CYP2C19 Supersomes, luciferin-H EGE luminescence, 30 min; hit rate 21% among 96,000;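 active = CYP2C19 inhibition above a set limit at 5 µM in the primary screen, cut at about 50% in these data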;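 also: plate controls were negative control wells for no effect and 2.5 mM tranylcypromine positive control for full effect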
Pyk2 oligo antag – antagonists of Pyk2 self-association, primary screen, Q293 cells, FERM NanoBiT luminescence, HTS | Protein-tyrosine kinase 2-beta (Homo sapiens), Q14289 | active compounds read low | z-score (the deposit names both 25 µM and 10 µM) | hit rate 0.83% among 99,000 | AID 1347419, 2020;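 active = Z-score of -3 or lower, scaled per plate to the spread of control and sample wells; inactive = z-score above -3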;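 also: negative z-score means lost luminescence so less FERM oligomerization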
CYP2C19 activ – human CYP2C19 activators, primary screen, biochemical, luminescence; Cytochrome P450 2C19 (Homo sapiens), P33261; recombinant CYP2C19, luciferin-H EGE luminescence; active compounds read high; 0 = fully inhibited enzyme, 1 = untreated enzyme; activation factor at 5 µM; 96,000 tested, under 10 active; AID 1025, 2008;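 active = activation factor of at least 2 at 5 µM in the primary screen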;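 also: 0 = wells with 2.5 mM tranylcypromine and 1 = vehicle-only wells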
CYP2C9 act – human CYP2C9 activators, primary screen, biochemical, luminescence | activation factor at 5 µM | hit rate 1.4% among 96,000 | Cytochrome P450 2C9 (Homo sapiens), P11712 | recombinant CYP2C9, luciferin-H conversion; active compounds read high; factor 1 = untreated enzyme, 0 = blocked;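 active = activation factor of 2 or more for CYP2C9 at a 5 µM dose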;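 also: 0 = sulfaphenazole-blocked wells and 1 = vehicle-only wells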
Target sequence (P11712 whole entry, looked up): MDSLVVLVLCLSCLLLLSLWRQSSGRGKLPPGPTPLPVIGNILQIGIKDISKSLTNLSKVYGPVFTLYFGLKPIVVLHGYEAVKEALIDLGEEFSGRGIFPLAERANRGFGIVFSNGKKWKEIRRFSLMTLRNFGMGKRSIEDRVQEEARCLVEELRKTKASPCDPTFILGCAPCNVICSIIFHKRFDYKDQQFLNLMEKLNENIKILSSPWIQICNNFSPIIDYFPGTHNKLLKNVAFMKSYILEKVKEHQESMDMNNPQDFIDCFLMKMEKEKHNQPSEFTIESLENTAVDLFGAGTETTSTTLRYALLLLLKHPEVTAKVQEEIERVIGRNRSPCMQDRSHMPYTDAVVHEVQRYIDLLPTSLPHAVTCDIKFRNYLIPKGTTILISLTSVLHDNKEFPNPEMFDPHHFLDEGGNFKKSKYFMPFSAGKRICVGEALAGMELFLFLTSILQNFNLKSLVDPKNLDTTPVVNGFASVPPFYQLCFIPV
CYP2C9 inh – blockers of cytochrome P450 2C9 activity – biochemical, luminescence, ADME assay, primary screen. P11712. CYP2C9 Supersomes, luciferin-H conversion. inhibition, % at 5 µM. hit rate 20% among 96,000;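 active = blocking of liver enzyme CYP2C9 beyond about 50% at 5 µM, limit read from the data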
Active calls of the source: *. Sampled rows, rich in hits. Any-hit rate of the full collection: about 28%.

CCCC(=O)NC(=S)Nc1ccccc1C(=O)OC was read as CYP2C19 inhib 59*, Pyk2 oligo antag -0.39, CYP2C19 activ 0.4, CYP2C9 act 0.7 and CYP2C9 inh 28.
Screening CCCN(CCC)CCCNC(=O)c1ccc2c(c1)N(CC)C(=O)c1ccccc1S2=O (stereo not drawn) returned CYP2C19 inhib -1, Pyk2 oligo antag -0.14, CYP2C19 activ 1, CYP2C9 act 0.9 and CYP2C9 inh 10.
For CCOC(=O)c1nn(-c2ccc(C)cc2)cc1O the results were CYP2C19 inhib 61*, Pyk2 oligo antag 0.21, CYP2C19 activ 0.4, CYP2C9 act 0.7 and CYP2C9 inh 31.
Screening Cc1cc(=O)oc(C)c1C(=O)NCCCN1CCN(c2ccccc2F)CC1 returned CYP2C19 inhib 8, Pyk2 oligo antag 0.75, CYP2C19 activ 0.9, CYP2C9 act 0.4 and CYP2C9 inh 64*.
For CN(C)c1ccc(-c2ccccc2)nn1 the results were CYP2C19 inhib 58*, Pyk2 oligo antag 0.99, CYP2C19 activ 0.4, CYP2C9 act 0.8 and CYP2C9 inh 19.
Screening Cc1ccc(NCc2nnc(SCC(=O)NCCc3ccccc3)n2C)cc1 returned CYP2C19 inhib 24, Pyk2 oligo antag -0.17, CYP2C19 activ 0.8, CYP2C9 act 0.8 and CYP2C9 inh 19.
For COc1ccc(C(C(=O)NC(C)(C)C)N(C(=O)CNC(=O)c2cccs2)c2ccc(C)cc2)cc1OC (stereo not drawn) the results were CYP2C19 inhib 18, Pyk2 oligo antag -0.16, CYP2C19 activ 0.8, CYP2C9 act 0.8 and CYP2C9 inh 19.
For CCOC(=O)c1c(-c2ccccc2Cl)cn2ccccc12 the results were CYP2C19 inhib 73*, Pyk2 oligo antag -1.5, CYP2C19 activ 0.3, CYP2C9 act 0.2 and CYP2C9 inh 78*.
`CCOC(=O)C1CCCN(CCC(C)c2ccccc2)C1` (stereo not drawn) gave CYP2C19 inhib 58*, Pyk2 oligo antag -0.35, CYP2C19 activ 0.4, CYP2C9 act 0.9 and CYP2C9 inh 10.
`CNC(=S)N1CCN(c2ccccc2OC)CC1` gave CYP2C19 inhib 26, Pyk2 oligo antag 0.47, CYP2C19 activ 0.7, CYP2C9 act 0.8 and CYP2C9 inh 23.
`COc1ccccc1S(=O)(=O)Cc1ccc(C(=O)N2CCN(c3ccc(C)cc3)C(C)C2)o1` (stereo not drawn) gave CYP2C19 inhib 55*, CYP2C19 activ 0.4, CYP2C9 act 0.1 and CYP2C9 inh 91*.
Screening COc1ccc(-c2noc(CSc3nc4ccccc4c(=O)n3-c3ccccc3)n2)cc1OC returned CYP2C19 inhib 43, Pyk2 oligo antag -1.5, CYP2C19 activ 0.6, CYP2C9 act 0.3 and CYP2C9 inh 69*.
`O=C(Nc1ccccc1)c1ccc(N2CCN(c3ccccc3)CC2)c(S(=O)(=O)N2CCOCC2)c1` gave CYP2C19 inhib 58*, Pyk2 oligo antag 0.21, CYP2C19 activ 0.4, CYP2C9 act 0.2 and CYP2C9 inh 76*.
`COc1cc(CC(=O)NCc2ccco2)cc(OC)c1OC` gave CYP2C19 inhib 21, Pyk2 oligo antag -0.09, CYP2C19 activ 0.8, CYP2C9 act 1.1 and CYP2C9 inh -6.
Screening CS(=O)(=O)N(CC(=O)NCc1ccco1)Cc1ccc(Cl)cc1 returned CYP2C19 inhib 58*, Pyk2 oligo antag 1.2, CYP2C19 activ 0.4, CYP2C9 act 0.7 and CYP2C9 inh 34.
O=C(CCSc1nc2ccccc2o1)N1CCOCC1 was read as Pyk2 oligo antag 0.58.
`CCCOC(=O)C1=C(C)OC23OC(N)=C(C#N)C12C(=O)c1ccccc13` (stereo not drawn) gave Pyk2 oligo antag 0.86.
For COc1ccc(-c2nc(NC(=O)CSc3nnc(C)s3)ns2)cc1 the results were CYP2C19 inhib 10, Pyk2 oligo antag -0.8, CYP2C19 activ 0.9, CYP2C9 act 0.9 and CYP2C9 inh 10.
For CCCC1CCC(=C(C#N)C(N)=O)CC1 (stereo not drawn) the results were Pyk2 oligo antag 0.53.
`Cc1ccc(O)c(C(=O)c2cnc3c(c2)CN(C)C(=O)N3)c1` gave CYP2C19 inhib 20, Pyk2 oligo antag -0.41, CYP2C19 activ 0.8, CYP2C9 act 0.7 and CYP2C9 inh 29.
CCCNC(=O)c1c[nH]c2ccc(S(=O)(=O)N(C)c3ccc(OCC)cc3)cc2c1=O was read as CYP2C19 inhib 45, CYP2C19 activ 0.6, CYP2C9 act 0.2 and CYP2C9 inh 83*.
Screening Cn1c(=O)[nH]c(=O)c2c1nc(NCCCO)n2CCCc1ccccc1 returned CYP2C19 inhib 10, Pyk2 oligo antag 0.59, CYP2C19 activ 0.9, CYP2C9 act 0.9 and CYP2C9 inh 10.
Screening COc1cccc(-c2nc(-c3ccccn3)no2)c1OC returned CYP2C19 inhib 90*, Pyk2 oligo antag -0.83, CYP2C19 activ 0.1, CYP2C9 act 0.6 and CYP2C9 inh 38.
For COc1ccc(NC(=O)CSc2nc(NS(=O)(=O)c3ccccc3)cc(=O)[nH]2)cc1 the results were CYP2C19 inhib 1, Pyk2 oligo antag -0.28, CYP2C19 activ 1, CYP2C9 act 0.8 and CYP2C9 inh 17.
Screening CCOC(=O)C1CCN(Cc2ccc(Cl)c(Cl)c2)CC1 returned CYP2C19 inhib 36, Pyk2 oligo antag 0.25, CYP2C19 activ 0.6, CYP2C9 act 0.5 and CYP2C9 inh 51*.
Screening COc1ccc(NC(=O)CN2C(=O)C(C)Oc3ccccc32)c(OC)c1 (stereo not drawn) returned CYP2C19 inhib 79*, Pyk2 oligo antag -0.83, CYP2C19 activ 0.2, CYP2C9 act 0.6 and CYP2C9 inh 43.
For CCOC(=O)c1cc2c(ccn2C)n1CC(=O)N1CCN(c2ccccc2OC)CC1 the results were CYP2C19 inhib 69*, CYP2C19 activ 0.3, CYP2C9 act 0.6 and CYP2C9 inh 38.
CC(C)c1ccc(C(=O)N2CCN(CCO)CC2)cc1 was read as CYP2C19 inhib 7, Pyk2 oligo antag -0.23, CYP2C19 activ 0.9, CYP2C9 act 1 and CYP2C9 inh -3.
`CC1(C)C2CCC1(C)C(OC(=O)CSc1nc(N)cc(=O)[nH]1)C2` (stereo not drawn) gave CYP2C19 inhib 22, Pyk2 oligo antag 0.01, CYP2C19 activ 0.8, CYP2C9 act 1 and CYP2C9 inh -1.
